Source: PubChem BioAssay
GPT2 inhibitor: Primary qHTS assay for inhibitors of Glutamate pyruvate transaminase 2 (GPT2); Potency, µM (titrated, usually from 57.7 µM), for the others: at the top dose activity change, negative = inhibition, usual class: inhibitors; AID 1671188, 2021; Recombinant GPT2, coupled pyruvate oxidase/HRP Amplex Red fluorescence; 100,000 compounds, 0.25% hits; note: nearly all actives have a fitted effect of over 60% in size
Target sequence (Q8TD30 whole entry, looked up): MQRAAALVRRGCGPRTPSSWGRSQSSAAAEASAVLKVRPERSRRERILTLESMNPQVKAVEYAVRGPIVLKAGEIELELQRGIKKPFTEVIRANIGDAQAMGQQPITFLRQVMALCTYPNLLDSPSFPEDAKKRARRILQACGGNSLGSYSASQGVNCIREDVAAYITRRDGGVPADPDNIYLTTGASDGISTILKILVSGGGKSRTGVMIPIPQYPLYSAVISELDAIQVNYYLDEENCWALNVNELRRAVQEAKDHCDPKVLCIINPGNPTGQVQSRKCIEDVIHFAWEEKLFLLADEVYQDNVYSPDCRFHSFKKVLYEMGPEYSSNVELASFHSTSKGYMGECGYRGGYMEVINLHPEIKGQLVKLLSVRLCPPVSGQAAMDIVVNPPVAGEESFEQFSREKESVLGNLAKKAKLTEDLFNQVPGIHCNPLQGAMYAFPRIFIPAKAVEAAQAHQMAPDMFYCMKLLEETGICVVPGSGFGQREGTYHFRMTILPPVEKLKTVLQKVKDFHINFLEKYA
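Inhibition is scored from Amplex Red fluorescence generated when pyruvate oxidase and HRP act on pyruvate released by GPT2. Reactions contain 10ng/uL enzyme, 250uM a-KG and 2mM L-alanine and run 30 min at room temperature.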
Luciferase inh: Firefly luciferase inhibition profiling of diverse chemical library using quantitative high-throughput screening; Luciferin 4-monooxygenase (Photinus pyralis), P08659; purified P. pyralis luciferase, luminescence, biochemical; Potency, µM (top dose mostly 115 µM), actives largely listed as inhibitors; 76,000 compounds, 2.5% hits; AID 1347043, 2019; note: nearly all actives have a fitted effect of over 65% in size
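Biochemical qHTS: compound (6-point titration) added to 10uM D-luciferin plus 10uM ATP in Tris acetate pH 7.5 buffer with Mg, Tween-20 and BSA, then purified enzyme at 10nM; light output imaged.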
NIH3T3 tox: Cytotoxic Profiling in NIH 3T3 Cell Line of Diverse Libraries Using Quantitative High-Throughput Screening. AID 1345082, 2018. 94,000 compounds, 4.3% hits. Potency, µM (top dose mostly 96.7 µM), without a hit: at the top dose activity change, negative = cytotoxicity, actives largely listed as inhibitors. NIH 3T3 viability, CellTiter-Glo ATP luminescence, 48-72 h; note: nearly all actives have a fitted effect of over 55% in size
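Cytotoxicity is measured as loss of cellular ATP: NIH 3T3 cells (400/well) are exposed to compound for 48 or 72 hr at 37 °C, then CellTiter-Glo luminescence is imaged after 10 min at room temperature.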
HEK cytotox: Cytotoxic Profiling in HEK 293 Cell Line of Diverse Libraries Using Quantitative High-Throughput Screening; 94,000 compounds, 6.6% hits; HEK 293 viability, ATP luminescence (CellTiter-Glo), 48-72 h; Potency, µM (doses to about 115 µM), inactives show top-dose activity change, negative = cytotoxicity, hits mostly inhibitors; note: nearly all actives have a fitted effect of over 60% in size
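Cytotoxicity was scored by loss of ATP-coupled luminescence (CellTiter-Glo) in HEK 293 cells. Compound treatment ran 48 or 72 hr at 37 degree Celsius, 5% CO2, 95% humidity.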
NPR1 antag: Natriuretic polypeptide receptor (hNpr1) antagonism - Primary qHTS; Atrial natriuretic peptide receptor 1 (Homo sapiens), P16066; HEK293 hNpr1 GloSensor cGMP, ANP-stimulated luminescence; Potency, µM (highest dose often 46.3 µM), for inactives: at the highest dose activity change, negative = inhibition, most hits filed as inhibitors; 76,000 compounds, 1.6% hits; calls by dose curve; note: nearly all actives have a fitted effect of over 60% in size
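Compound pre-incubated 30 min at room temperature on GloSensor-loaded HEK293 cells stably carrying hNpr1 and the pGS-40F cGMP biosensor. Stimulation uses hNppA at 0.1 nM final; luminescence is taken at baseline and 20 min post-agonist.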
Starred values were filed as active, the others as inactive; [ ] = dose if it differs, or a comment. An excerpt weighted towards active compounds, which were near 10% of everything screened. Unless noted, calls come from the whole dose curve; as a rule, active = well fitted curve in the direction sought with a large enough effect; inconclusive = small, poorly fitted or top-dose-only effect, or another doubt; inactive = no such curve, though single readings can be large; an effect the other way counts as inactive or inconclusive. % is set by controls: 0 for no effect and ±100 for the full control effect; potency is the fitted concentration of half-maximal effect.

O=C(Cc1c[nH]c2ncc(-c3cccnc3)cc12)N1CCN(c2ccccn2)CC1 was read as GPT2 inhibitor inactive, Luciferase inh inactive, NIH3T3 tox inconclusive, HEK cytotox inconclusive and NPR1 antag -8%[70.6 µM].
`Cc1noc(C)c1-c1cc2cc(CN(C)C)oc2c(Nc2ccn(C)n2)n1` gave GPT2 inhibitor -1%[88.5 µM], Luciferase inh inactive, NIH3T3 tox inconclusive, HEK cytotox inconclusive and NPR1 antag 1%[70.6 µM].
`CCOc1cc(C(=O)Nc2ccc(Cl)c(-c3nc4ccccc4[nH]3)c2)cc(OCC)c1OCC` gave GPT2 inhibitor 2%.
Screening CC(C)N1CC[C@H](c2nnc(-c3ccccc3F)o2)C1 returned GPT2 inhibitor -12%[88.5 µM], Luciferase inh 40µM*, NIH3T3 tox inactive, HEK cytotox inactive and NPR1 antag 3%[70.6 µM].
For CC(NC(=O)CCc1conc1-c1ccccc1)c1ccc(F)cc1 (configuration not stated) the results were GPT2 inhibitor 5%, Luciferase inh 18µM*, NIH3T3 tox -3%, HEK cytotox inconclusive and NPR1 antag -4%.
For CC1(C(=O)NC2CCOCC2)COCc2cnc(Nc3ccccc3)nc21 (configuration not stated) the results were GPT2 inhibitor inactive, Luciferase inh inactive, NIH3T3 tox inconclusive, HEK cytotox -22%[172 µM] and NPR1 antag 0%[70.6 µM].
`Cn1ncc2c(C(=O)NC3CC3)cc(-c3ccc(Cl)nc3)nc21` gave GPT2 inhibitor -3%[88.5 µM], NIH3T3 tox inconclusive and HEK cytotox inconclusive.
`O=C(NCCc1ccc(Cl)cc1)c1ccc2nc(-c3ccccn3)oc2c1` gave GPT2 inhibitor 5%, NIH3T3 tox inconclusive and HEK cytotox inconclusive.
`O=[S+]1([O-])NCC2(CCCN(Cc3ccc(Cl)cc3)C2)Oc2ncccc21` (configuration not stated) gave GPT2 inhibitor inactive, NIH3T3 tox inconclusive and HEK cytotox 89µM*.
`COc1cc(NC(=S)N[C@H]2CO[C@H]3[C@@H]2OC[C@H]3OC(=O)Nc2ccccc2)cc(OC)c1` gave GPT2 inhibitor -1%, Luciferase inh inactive, NIH3T3 tox -18%, HEK cytotox -12% and NPR1 antag -13%.
Screening COc1ccc(CCC(=O)O)c(O[C@@H]2O[C@H](CO)[C@@H](O)[C@H](O)[C@H]2O)c1 returned GPT2 inhibitor inactive.
Screening Cc1ccc(NC(=O)C2CCN(c3cc(C(F)(F)F)ncn3)CC2)c(C)c1 returned GPT2 inhibitor inactive, Luciferase inh inactive, NIH3T3 tox -17%, HEK cytotox inconclusive and NPR1 antag inconclusive.
For COc1ccc(CNC[C@H]2O[C@H](Cc3cc(-c4ccccc4)on3)CC[C@@H]2O)cc1 the results were GPT2 inhibitor 0%[88.5 µM], Luciferase inh inactive, NIH3T3 tox 40µM*, HEK cytotox 89µM* and NPR1 antag -19%[70.6 µM].
`COCCN(Cc1ccsc1)Cc1cn[nH]c1-c1ccc(F)cc1` gave GPT2 inhibitor -1%, Luciferase inh inactive, NIH3T3 tox -28%, HEK cytotox 89µM* and NPR1 antag 5%.
`CN(C)CCNC(=O)C(C)(C)Oc1nn(CCOc2ccccc2)c2ccccc12` gave GPT2 inhibitor -13%[88.5 µM], Luciferase inh inactive, NIH3T3 tox 25µM*, HEK cytotox 89µM* and NPR1 antag -15%[70.6 µM].
Screening Cc1ccc(-n2c(C3CCN(C(=O)c4ccc(C#N)cc4)CC3)n[nH]c2=O)cc1 returned GPT2 inhibitor -29%, Luciferase inh inactive, NIH3T3 tox 35µM*, HEK cytotox -12% and NPR1 antag 8%.
Screening C#CCN[C@H]1C[C@@H]2c3[nH]c4ccccc4c3C[C@@H](C(=O)OC)N2[C@H](c2ccc(F)cc2)C1 returned GPT2 inhibitor 1%[88.5 µM], Luciferase inh inactive, NIH3T3 tox inconclusive, HEK cytotox 28µM* and NPR1 antag -2%[70.6 µM].
`COc1ccc(-c2nc3cc(C(=O)NC4CCCCCC4)ccc3o2)cn1` gave GPT2 inhibitor -16%[88.5 µM], NIH3T3 tox -28%[138 µM] and HEK cytotox inconclusive.
For O=C(Nc1ccncc1)c1ccnc(-c2nnc3ccc(N4CCOCC4)nn23)c1 the results were GPT2 inhibitor inconclusive, Luciferase inh inactive, NIH3T3 tox 89µM*, HEK cytotox -6%[172 µM] and NPR1 antag 4%[70.6 µM].
For CC(C)(C)c1csc(NC(=O)C2CC(=O)N(c3n[nH]c4cccc(F)c34)C2)n1 (configuration not stated) the results were GPT2 inhibitor inactive, Luciferase inh inactive, NIH3T3 tox inconclusive, HEK cytotox 45µM* and NPR1 antag -18%.
COCCNc1ncccc1-c1noc([C@@H]2CCCN2CC(C)(C)C)n1 was read as GPT2 inhibitor -5%[88.5 µM], Luciferase inh inactive, NIH3T3 tox 50µM*, HEK cytotox inconclusive and NPR1 antag 1%[70.6 µM].
For O=C(CNC(=O)c1ccc(-c2cnc3ccccc3c2)cc1)NCc1ccc2c(c1)OCO2 the results were NIH3T3 tox -26% and HEK cytotox 50µM*.
For Cc1nc2c(c(-c3ccc(O)cc3)n1)CN(Cc1cccc3ccccc13)CCC2 the results were GPT2 inhibitor inactive, Luciferase inh inactive, NIH3T3 tox 32µM*, HEK cytotox 32µM* and NPR1 antag inconclusive.
For COc1ccc(Cl)cc1-c1ccc2c(c1)C(=O)N1CCN(C(=O)C3CCCC3)C[C@H]1C(=O)N2 the results were GPT2 inhibitor 1%, Luciferase inh inactive, NIH3T3 tox inconclusive, HEK cytotox inconclusive and NPR1 antag -7%.
